Sampled rows, rich in hits. Any-hit rate of the full collection: about 10%.
HEK293 tox = HEK 293 cell cytotoxicity. HEK 293 viability, ATP luminescence (CellTiter-Glo), 48-72 h. Potency, µM (titrated, usually from 115 µM), inactives show at the top dose activity change, negative = cytotoxicity, most hits filed as inhibitors. 6.6% of 94,000 active. AID 1345083; further: on the % scale 0 is the no-effect control and ±100 the full control effect; nearly all actives have a fitted effect of over 60% in size
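Luminescence from cellular ATP, measured with CellTiter-Glo, indicates HEK 293 viability. Cells plated at 250 cells/well are treated with compound for 48 or 72 hr at 37 degree Celsius before reagent addition.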
hNpr1 antagonist = human Npr1 receptor antagonism; HEK293 hNpr1 GloSensor cGMP, ANP-stimulated luminescence; 1.6% of 76,000 active; Potency, µM (doses to about 46.3 µM), for the others: at the highest dose activity change, negative = inhibition, hits mostly inhibitors; calls by dose curve; further: on the % scale 0 is the no-effect control and ±100 the full control effect; nearly all actives have a fitted effect of over 60% in size
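HEK293 cells stably expressing human Npr1 and cGMP GloSensor pGS-40F, loaded 2 h with 2% GloSensor reagent, given compound 30 min at room temperature. Luminescence read before and 20 min after 0.1 nM hNppA.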
GPT2 inh = GPT2 alanine aminotransferase inhibition; Q8TD30; Recombinant GPT2, coupled pyruvate oxidase/HRP Amplex Red fluorescence; Potency, µM (titrated, usually from 57.7 µM), inactives show at the highest dose activity change, negative = inhibition, actives largely listed as inhibitors; 0.25% of 100,000 active; further: on the % scale 0 is the no-effect control and ±100 the full control effect; nearly all actives have a fitted effect of over 60% in size
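Fluorescence read-out: pyruvate from GPT2 turnover coupled to pyruvate oxidase, HRP and Amplex Red (0.2mM ThPP, 0.2U/mL PO and HRP, 50uM Amplex final). Substrates 250uM a-KG, 2mM L-alanine; enzyme 10ng/uL; 30 min RT.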
FLuc inh-1 = inhibitors of firefly (Photinus pyralis) luciferase | P08659 | purified P. pyralis luciferase, luminescence, biochemical | Potency, µM (series often up to 115 µM), hits mostly inhibitors | 2.5% of 76,000 active | AID 1347043; further: on the % scale 0 is the no-effect control and ±100 the full control effect; nearly all actives have a fitted effect of over 65% in size
Target sequence (P08659 whole entry, looked up): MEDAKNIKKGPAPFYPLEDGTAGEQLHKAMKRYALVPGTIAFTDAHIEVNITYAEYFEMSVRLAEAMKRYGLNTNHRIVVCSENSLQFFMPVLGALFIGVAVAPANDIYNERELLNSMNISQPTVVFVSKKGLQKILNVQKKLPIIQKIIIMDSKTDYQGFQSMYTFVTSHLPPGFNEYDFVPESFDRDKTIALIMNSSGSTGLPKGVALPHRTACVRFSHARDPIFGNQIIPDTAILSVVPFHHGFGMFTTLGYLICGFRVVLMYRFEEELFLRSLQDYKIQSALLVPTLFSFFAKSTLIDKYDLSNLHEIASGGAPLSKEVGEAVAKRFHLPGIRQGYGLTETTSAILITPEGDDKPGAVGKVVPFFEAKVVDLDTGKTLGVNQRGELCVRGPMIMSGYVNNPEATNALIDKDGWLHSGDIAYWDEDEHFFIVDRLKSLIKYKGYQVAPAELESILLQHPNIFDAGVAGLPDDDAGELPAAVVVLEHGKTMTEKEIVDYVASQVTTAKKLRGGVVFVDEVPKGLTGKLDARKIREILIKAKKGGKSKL
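Cell-free enzyme assay, 10nM P. pyralis luciferase, luciferin and ATP each at 10uM. Inhibition profiled over a 6-point titration, read as luminescence.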
NIH3T3 tox = NIH 3T3 cell cytotoxicity. NIH 3T3 viability, CellTiter-Glo ATP luminescence, 48-72 h. Potency, µM (doses to about 96.7 µM), for inactives: at the highest dose activity change, negative = cytotoxicity, actives largely listed as inhibitors. 4.3% of 94,000 active; further: on the % scale 0 is the no-effect control and ±100 the full control effect; nearly all actives have a fitted effect of over 55% in size
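Cytotoxicity is measured as loss of cellular ATP: NIH 3T3 cells (400/well) are exposed to compound for 48 or 72 hr at 37 °C, then CellTiter-Glo luminescence is imaged after 10 min at room temperature.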
FLuc SDR no ATP = binders stabilizing firefly luciferase, without ATP | shares compounds with FLuc inh-1 | Purified FLuc-C-HiBiT, Nano-Glo HiBiT luminescence, no ATP | Potency, µM (doses to about 32.7 µM), without a hit: at the highest dose activation (signal gain), most hits filed as activators | 7.8% of 1,300 active; further: nearly all actives have a fitted effect of over 55% in size
FLuc SDR ATP = stabilizes firefly luciferase with ATP present | 8.7% of 1,300 active | shares compounds with FLuc inh-1 | Potency, µM (series often up to 32.7 µM), inactives show at the highest dose activation (gain of signal), usual class: activators | purified FLuc-C-HiBiT + ATP, HiBiT complementation luminescence;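 further: signal reports ligand binding via conformational change of the enzyme rather than luciferase catalysis; % of control where 0% means no effect; nearly all actives have a fitted effect of over 55% in size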
FLuc inh-2 = blocks firefly luciferase enzymatic activity. shares compounds with FLuc inh-1. purified FLuc-C-HiBiT enzyme, luciferin luminescence. Potency, µM (top dose mostly 32.7 µM), without a hit: at the highest dose activity change, negative = inhibition, usual class: inhibitors. 42% of 1,300 active. AID 1963320; further: on the % scale 0 is the no-effect control and ±100 the full control effect; nearly all actives have a fitted effect of over 70% in size
Numbers without * were called inactive; i = inactive; ? = inconclusive; . = no result shown; [ ] = another dose, or the depositor's remark. Unless noted, the call rests on the fitted dose curve; in most records, active means well fitted curve in the direction sought with a large enough effect; inconclusive means small, poorly fitted or top-dose-only effect, or another doubt; inactive means no such curve, though single readings can be large; an effect the other way counts as inactive or inconclusive. Potency means the concentration at half of the fitted maximal effect.

SMILES | HEK293 tox | hNpr1 antagonist | GPT2 inh | FLuc inh-1 | NIH3T3 tox | others
CN1CCN(c2ccc(-c3cc4c(ccn4C)c(C(=O)NCCC(N)=O)n3)cc2)CC1 | 71µM* | -3%[70.6 µM] | 2%[88.5 µM] | 7.1µM* | 79µM* | FLuc SDR no ATP=26%[49.3 µM];FLuc SDR ATP=17%[49.3 µM];FLuc inh-2=14µM*
CN(C)c1ccc(NC(=O)c2ccc3c(c2)N(C)C2CCCCN2C3=O)cc1 (configuration not stated) | ? | -10% | ? | 2.8µM* | ? | FLuc SDR no ATP=14%;FLuc SDR ATP=17%;FLuc inh-2=?
COc1cccc(CN2CCNc3cc(Nc4cccnc4)ncc3C2)c1 | ? | 0%[70.6 µM] | i | 11µM* | ? | FLuc SDR no ATP=32%[49.3 µM];FLuc SDR ATP=15%[49.3 µM];FLuc inh-2=?
CC(=O)N1CCN(c2ncccc2-c2cc(-c3ccccc3)nc3c(C)noc23)CC1 | -24%[172 µM] | 2%[70.6 µM] | 4%[88.5 µM] | i | ?
COc1cc(C(CO)CO[C@@H]2O[C@H](CO)[C@@H](O)[C@H](O)[C@H]2O)ccc1O (some centres not stated) | . | . | i | . | .
COc1ccc2nc(-c3cccc(C(C)=O)c3)sc2c1 | . | . | . | . | . | FLuc SDR no ATP=12µM*;FLuc SDR ATP=?;FLuc inh-2=1.2µM*
O=C(COc1ccc(Cl)cc1)Nc1ccc(O)c(-c2nc3ccccc3s2)c1 | . | . | . | . | . | FLuc SDR no ATP=13%;FLuc SDR ATP=9%;FLuc inh-2=3%
Cc1ccc(C2Cn3nnc(C(=O)N4CCC(C(=O)NCc5ccncc5)CC4)c3CO2)cc1 (configuration not stated) | 1% | -4% | 1% | 14µM* | -29% | FLuc SDR no ATP=7%;FLuc SDR ATP=?;FLuc inh-2=?
COc1ccc(-c2ccc(NC(=O)c3cccc(Cl)c3)cc2)nn1 | -12% | . | . | . | -14%
COc1cccc(C(=O)N2CCOc3ccc(CN4CCc5ccccc5C4)cc3C2)c1 | 45µM* | -4% | -23% | i | ?
O=S(=O)(c1cccc(C(F)(F)F)c1)n1c(/C=C/c2ccccc2)nc2ccccc21 | . | . | . | . | . | FLuc SDR no ATP=1.6µM*;FLuc SDR ATP=?;FLuc inh-2=0.56µM*
O=C(Nc1ccc2c(c1)OCCO2)N1CCC2(CC1)CC(N1CCCC1)CCO2 (configuration not stated) | 12% | -8% | 1% | 6.3µM* | i | FLuc SDR no ATP=29%;FLuc SDR ATP=?;FLuc inh-2=?
Cc1ccc(NC(=O)Nc2ccc(C)n(CC(=O)N3CCC(C)CC3)c2=O)cc1 | ? | -18% | i | 4.5µM* | -17% | FLuc SDR no ATP=?;FLuc SDR ATP=?;FLuc inh-2=3.9µM*
O=C(C1CCN([S+](=O)([O-])c2cccs2)CC1)N1CCC(N2Cc3ccccc3C2=O)CC1 | ? | . | -22% | . | ?
COCCNC(=O)c1ccc2c(c1)N(C)C(CC(=O)N1CCCOCC1)CO2 (configuration not stated) | -15% | -3% | i | i | -4%
Cn1nc(C2CCCN2)c2c(C(=O)NCc3ccc(F)cc3)cc(C3CC3)nc21 (configuration not stated) | ? | . | -1% | . | ?
Cc1ccc(CN2CCc3nc(C(=O)Nc4ccccc4)oc3CC2)cc1 | ? | 22µM* | -7%[88.5 µM] | 5µM* | ? | FLuc SDR no ATP=14%[49.3 µM];FLuc SDR ATP=14%[49.3 µM];FLuc inh-2=?
COc1cccc(-c2ccc(-c3nc(C4CCOC4)no3)o2)c1 (configuration not stated) | ? | -20% | -9% | 4.5µM* | ? | FLuc SDR no ATP=21%;FLuc SDR ATP=15%;FLuc inh-2=?
O=C(NC1CCCCCC1)C1CCN(C(=O)c2ncn3c2COC(c2ccc(F)cc2)C3)CC1 (configuration not stated) | 4% | -6% | i | i | i
CC(C)CCN1CCOc2cc(C(=O)Nc3ccc(F)cc3)ccc2C1 | ? | ? | -27%[88.5 µM] | i | ?
COc1ccccc1-c1nnc2ccc(C(=O)NCCc3ccccc3F)cn12 | ? | . | i | . | ?
COCCNC(=O)C1COC2(CCN(C(=O)c3ccccc3F)CC2)N1C(=O)c1ccco1 (configuration not stated) | -10% | 1% | i | i | -12%
Cc1ccc(CNC(=O)N2CCc3nc(-c4ccccc4)[nH]c3C2)cc1 | ? | . | -5% | . | ?
CC1CCC(NC(=O)c2noc(-c3ccccc3F)n2)CC1 (configuration not stated) | -27% | -10% | ? | 8.9µM* | -21% | FLuc SDR no ATP=15%;FLuc SDR ATP=19%;FLuc inh-2=?
Cc1ccc(C2Cn3cnc(C(=O)N4CCC(C(=O)NCc5ccc(F)cc5F)CC4)c3CO2)cc1 (configuration not stated) | -23% | -7% | i | ? | -4%
SMILES | HEK293 tox | hNpr1 antagonist | GPT2 inh | FLuc inh-1 | NIH3T3 tox | others
CN1CCCCCCN(C(=O)Nc2ccc3c(c2)OCCO3)CCC1=O | -1% | -29% | 0% | 4.5µM* | -11% | FLuc SDR no ATP=29%;FLuc SDR ATP=?;FLuc inh-2=9.9µM*
O=C(COc1ccccc1F)Nc1ccc(-c2nc3ccccc3s2)cc1 | . | . | . | . | . | FLuc SDR no ATP=10%;FLuc SDR ATP=7%;FLuc inh-2=-5%
Cc1ccc(NC(=O)Cn2nc3n(c2=O)CCCC3)cc1 | 0% | -2% | i | i | 1%
O=C(O)c1ccc(-c2noc(-c3ccc(F)cc3)n2)cc1 | . | . | . | . | . | FLuc SDR no ATP=?;FLuc SDR ATP=0.56µM*;FLuc inh-2=0.44µM*
CC(C)c1ccc(N2C(=S)N[C@H]3[C@@H](O)[C@H](O)C[C@@H](C(=O)N(C)Cc4ccccc4)[C@H]32)cc1 | 40µM* | -25% | i | 3.2µM* | 35µM* | FLuc SDR no ATP=10%;FLuc SDR ATP=11µM*;FLuc inh-2=11µM*
COc1ccc(OC)c(NC(=O)C2CCc3ncc(-c4ccsc4)n3C2)c1 (configuration not stated) | ? | -1% | i | i | -19%
Clc1cccc(Nc2cnc3ccc(N4CCOCC4)nn23)c1 | ? | ? | -25%[88.5 µM] | i | ?
Cc1cncc(C(=O)N2CCOc3c(O)cc(-c4nc5ccccc5s4)cc3C2)c1 | 40µM* | -6% | -23% | ? | ? | FLuc SDR no ATP=12%;FLuc SDR ATP=8%;FLuc inh-2=-11%
Cc1ccccc1CNC(=O)C1(c2ccc(NS(C)(=O)=O)cc2)CCCCC1 | -29% | -1% | i | i | 28µM*
COc1ccc(NC(=O)Nc2ccc(C)n(CC(=O)N3CCCCCC3)c2=O)cc1 | -2% | -1% | -8% | 8.9µM* | i | FLuc SDR no ATP=?;FLuc SDR ATP=?;FLuc inh-2=9.9µM*
Cc1cc(-c2cccc(COc3ccc4c(cnn4CC[S+](C)(=O)[O-])c3)c2)ccn1 | 25µM* | 10µM* | -4%[88.5 µM] | 13µM* | 25µM* | FLuc SDR no ATP=20%[49.3 µM];FLuc SDR ATP=12%[49.3 µM];FLuc inh-2=?
CCOc1ccc(-c2cc(CCCC(=O)NCCc3ccc(OC)c(OC)c3)no2)cc1 | . | . | . | . | . | FLuc SDR no ATP=19%;FLuc SDR ATP=?;FLuc inh-2=?
N#Cc1c(-n2ncnc2-c2ccccc2Cl)sc2c1CCCCC2 | . | . | . | . | . | FLuc SDR no ATP=30%;FLuc SDR ATP=?;FLuc inh-2=2.2µM*
